Source: PubChem BioAssay (NCATS)
“And” between values parts separate entries of the source, which are not always exact repeats. Identical values can stand only once. Inconclusive results are not listed. The source made the active and inactive calls. Unless noted, calls follow the shape of the dose curve; as a rule, active = well fitted curve in the direction sought with a large enough effect; inconclusive = small, poorly fitted or top-dose-only effect, or another doubt; inactive = no such curve, though single readings can be large; an effect the other way counts as inactive or inconclusive.

How the values were obtained:
[1] = Cell Viability - BJ (AID 421; calls by dose curve;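 also: potency is read from the fitted curve at half-maximal effect; cells exposed to compound for 40 hours at 37 °C before readout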); details: BJ fibroblast viability, qHTS
Outline: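 Luminescent ATP signal (CellTiter-Glo, 20 min at room temperature) served as the read-out of viable BJ cells after 40 hours of compound treatment. Responses were scaled between DMSO and 100 uM tamoxifen, and AC50 values were obtained by Hill modeling.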

[2] = Cell Viability - Jurkat (AID 426;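 active = dose-dependent loss of cell ATP signal giving a full or clear fitted curve, ranked by lower potency value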;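 also: potency is read from the fitted curve at half-maximal effect; cells exposed to compound for 40 hours at 37 °C before ATP read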); details: qHTS
Outline: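 Jurkat (Clone E6-1) cells, 5000/well in complete medium, exposed to compounds for 40 hr at 37C; intracellular ATP measured by CellTiter-Glo luminescence after 20 min at room temperature. AC50 from Hill fits.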

[3] = Cell Viability - Hek293 (AID 427;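 active = compounds whose dose-response curve shows a full or clear partial loss of cell viability, called from curve shape rather than a numeric limit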;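 also: potency is read from the fitted curve at half-maximal effect; cells exposed to compound for 40 hours at 37 °C before reading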); details: qHTS
Outline: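 Luminescent ATP read-out (CellTiter-Glo, 20 min RT) after 40 hr compound exposure at 37 °C in complete medium. Signal normalized to DMSO (basal) and 100 uM tamoxifen (100% inhibition); concentration-response fitted with the standard Hill equation to give AC50.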

[4] = Cell Viability - MRC5 (AID 434; calls by dose curve;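 also: potency is read from the fitted curve at half-maximal effect; potency reflects cytotoxicity seen as loss of intracellular ATP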); details: MRC5 lung fibroblast viability, qHTS
Outline: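 qHTS cytotoxicity in human lung fibroblast MRC5 cells; 40 hr treatment, 37 °C; cellular ATP by luciferase luminescence; DMSO = 0%, 100 uM tamoxifen = 100% inhibition; Hill-fit AC50.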

[5] = Cell Viability - Mesenchymal (AID 546); details: mesenchymal cells viability, qHTS; series mostly up to 91.7 µM;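 also: cells exposed to compound for 40 hours before reading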
Outline: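 AC50 values reflect the drop in intracellular ATP in a human kidney mesenchymal line derived from normal glomeruli. Treatment lasts 40 hr at 37 °C in complete medium, and the signal comes from CellTiter-Glo luminescence.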

[6] = Cellular Toxicity (caspase-3) SHSY5Y (AID 657); details: SH-SY5Y caspase-3 activation, DMSO zero, 10 µM staurosporine = 100%; series mostly up to 91.7 µM
Outline: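 SH-SY5Y human neuroblastoma cells, 1500/well, exposed to compound for 16 hours at 37 °C in complete medium. Caspase-3/7 activity read by Caspase-Glo luminescence after 1 hr at room temperature, normalized to DMSO and 10 uM staurosporine; AC50 from Hill fit.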

[7] = Cellular Toxicity (caspase-3) MRC-5 (AID 659); details: MRC-5 cells, luminescence, normalized: DMSO 0%, 10 µM staurosporine 100%; series mostly up to 91.7 µM
Outline: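 Concentration-dependent caspase 3/7 activation is measured in human normal lung fibroblasts (MRC-5) following 16-hour treatment. AC50 values come from standard Hill-equation modeling of luminescence normalized to DMSO and 10 uM staurosporine.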

[8] = Cellular Toxicity (caspase-3) Mesangial (AID 660); details: mesangial cells, normalized: DMSO 0%, 100 µM tamoxifen 100%; series mostly up to 91.7 µM;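 also: cells exposed to compound for 16 h before the caspase read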
Outline: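 Human renal glomerular mesangial cells, 1000/well, 5 h at 37 C before 16 h compound treatment. Caspase-Glo 3/7 luminescence after 20 min; normalized to DMSO and 100 uM tamoxifen, AC50 from Hill fit.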

[9] = Cellular Toxicity (caspase-3) SK-N-SH (AID 661); details: SK-N-SH caspase-3 activation, qHTS; series mostly up to 91.7 µM
Outline: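 Human SK-N-SH neuroblastoma cells, 1500/well, were exposed to compounds for 16 hours at 37 °C. Caspase-Glo 3/7 luminescence was normalized to DMSO (basal) and 10 uM staurosporine (100%), and AC50 came from a Hill fit.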

[10] = Cellular Toxicity (caspase-3) Hek293 (AID 664); details: HEK293 caspase-3 activation, DMSO = 0%, 100 µM tamoxifen = 100%; at 92.2 µM (top of the series);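 also: cells exposed to compound for 16 h at 37 °C before readout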
Outline: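 HEK293 cells in complete medium treated 16 h at 37 °C, then Caspase-Glo 3/7 luminescence read after 20 min at room temperature. Normalized to DMSO and 100 uM tamoxifen; AC50 from Hill fit of concentration-response.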

[11] = Cellular Toxicity (caspase-3) N2a (AID 665); details: N2a cells, luminescence, normalized: DMSO 0%, 10 µM staurosporine 100%; series mostly up to 92.2 µM;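 also: compound exposure lasted 16 h at 37 °C before readout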
Outline: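 Mouse N2a neuroblastoma cells, 1500 per well, treated 16 h at 37 °C in complete medium; caspase-3/7 activity by Caspase-Glo luminescence after 1 h. Normalized to DMSO and 10 uM staurosporine; AC50 from Hill fits.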

[12] = Cell Viability - LYMP1-002 - Assay at 16 hr (AID 948); details: LYMP1-002 lymphoblastoid cell viability; series mostly up to 92.2 µM;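 also: 0% = DMSO alone and full effect = 92 µM tetraoctylammonium bromide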
Outline: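 LYMP1-002 human lymphoblastoid cells, 2500/well, were treated with compounds for 16 hr at 37 C in complete medium. Viability was read as intracellular ATP by CellTiter-Glo luminescence, and AC50 was derived from a Hill fit to concentration-response data.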

[13] = MultiTox-Fluor Cytotoxicity Assay - LYMP1-003 - Dead Cells (AID 961); details: LYMP1-003 lymphoblastoid cells, dead-cell protease fluorescence; series mostly up to 92.2 µM;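 also: 0% = DMSO and 100% = tetraoctylammonium bromide; nearly all actives have a fitted effect of over 70% in size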
Outline: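 Human lymphoblastoid LYMP1-003 cells (2500/well) were treated with compounds for 16 hr at 37 C in complete medium. Dead-cell protease release was read by bis-AAF-R110 fluorescence (Ex/Em 485/520). AC50 came from Hill fits, normalized to DMSO and 15 uM tetraoctylammonium bromide.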

[14] = MultiTox-Fluor Cytotoxicity Assay - LYMP1-003 - Live Cells (AID 962); details: LYMP1-003 lymphoblastoid cells, MultiTox-Fluor live-cell protease fluorescence; series mostly up to 92.2 µM;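 also: 0% = DMSO only and full loss = 92 µM tetraoctylammonium bromide; cytotoxic hits lower the live-cell protease signal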
Outline: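 LYMP1-003 lymphoblastoid cells, 2500/well in complete medium, treated 16 h at 37 C; live-cell protease cleavage of GF-AFC read by fluorescence (Ex/Em 405/510) after 60 min reagent; AC50 from Hill fits of concentration-response.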

[15] = Cell Viability - LYMP1-003 - Assay at 24 hr (AID 963); details: LYMP1-003 lymphoblastoid cell viability; series mostly up to 92.2 µM;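 also: plate controls were DMSO only for no effect and tetraoctylammonium bromide positive control for full effect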
Outline: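 Human lymphoblastoid LYMP1-003 cells, 2500/well, treated 24 h at 37 C in complete medium. Viability read as intracellular ATP by CellTiter-Glo luminescence after 30 min at room temperature; AC50 from Hill-equation fits of qHTS concentration-response.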

[16] = Cell Viability - LYMP2-008 (AID 980); details: LYMP2-008 lymphoblastoid cell viability, qHTS; series mostly up to 92.2 µM;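 also: cells exposed to compound for 24 h at 37 °C; % is scaled to controls: 0 for no effect and ±100 for the full control effect; nearly all actives have a fitted effect of over 60% in size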
Outline: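 LYMP2-008 lymphoblastoid cells (2500/well) plated 5 h, then treated 24 h at 37 C in complete medium. Viability read as intracellular ATP by CellTiter-Glo luminescence after 30 min at room temperature; AC50 from Hill fits.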

[17] = qHTS Assay for Identification of Small Molecule Inducers of Hypoxia Response (AID 2120; active = well fitted curve in the direction sought with a large enough effect in the signal ratio, with a control signal flat, not every such curve was filed as active; the % refers to the signal ratio; also: 0% is about no effect); details: hypoxia response reporter cells, beta-lactamase ratio readout; series mostly up to 104 µM
Outline: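 HRE-bla ME-180 cells in Opti-MEM with 0.5% dialyzed FBS, pre-plated 4-5 h, then compound titration for 17 h at 37 degrees Celsius. CCF4 loaded 2.5 h at room temperature; 460/530 nm ratio gave %Activity and AC50 for induction.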

[18] = target: Peroxisome proliferator-activated receptor alpha (Homo sapiens) (UniProt Q07869); test: qHTS assay for small molecule agonists of the peroxisome proliferator-activated receptor alpha (PPARalpha) signaling pathway (AID 651778); details: PathHunter PPARalpha complementation, chemiluminescence, 6 h; stronger effect = higher value; also: % of control where 0% means no effect
Outline: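 Chemiluminescence from complemented enzyme reported PPARalpha activation in cells after 6 hr of compound treatment at 37 C. The detection reagent was incubated for 60 min at room temperature, and compounds were scored as agonists.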

[19] = qHTS assay for small molecule agonists of the antioxidant response element (ARE) signaling pathway measured by Nrf2-dependant transcriptional activity - cell viability counter screen (AID 720653; active = well fitted curve in the direction sought with a large enough effect in the repeat runs; an effect the other way counts as inactive or inconclusive; also: % is scaled to controls: 0 for no effect and ±100 for the full control effect); details: ARE-bla HepG2 viability, CellTiter-Glo ATP luminescence, 16 h; stronger effect = lower value
Outline: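 Cytotoxicity counter screen: intracellular ATP quantified by CellTiter-Glo luminescence in the same ARE-bla HepG2 plates, after 16 h compound exposure and a 2 h beta-lactamase substrate step.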

[20] = qHTS assay for cell viability of the p53RE-bla HCT-116 cell line (AID 743292); details: p53RE-bla HCT-116 viability, ATP luminescence, 16 h; series mostly up to 95 µM; also: % is scaled to controls: 0 for no effect and ±100 for the full control effect; nearly all actives have a fitted effect of over 55% in size
Outline: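 CellSensor p53RE-bla HCT-116 cells (4,000/well) pre-incubated 5 h at 37 C, then exposed to compounds in DMSO for 16 h at 37 C. Viability read as ATP content by CellTiter-Glo luminescence after 30 min at room temperature.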

Sequence of Peroxisome proliferator-activated receptor alpha (Homo sapiens) (Q07869 whole entry, looked up): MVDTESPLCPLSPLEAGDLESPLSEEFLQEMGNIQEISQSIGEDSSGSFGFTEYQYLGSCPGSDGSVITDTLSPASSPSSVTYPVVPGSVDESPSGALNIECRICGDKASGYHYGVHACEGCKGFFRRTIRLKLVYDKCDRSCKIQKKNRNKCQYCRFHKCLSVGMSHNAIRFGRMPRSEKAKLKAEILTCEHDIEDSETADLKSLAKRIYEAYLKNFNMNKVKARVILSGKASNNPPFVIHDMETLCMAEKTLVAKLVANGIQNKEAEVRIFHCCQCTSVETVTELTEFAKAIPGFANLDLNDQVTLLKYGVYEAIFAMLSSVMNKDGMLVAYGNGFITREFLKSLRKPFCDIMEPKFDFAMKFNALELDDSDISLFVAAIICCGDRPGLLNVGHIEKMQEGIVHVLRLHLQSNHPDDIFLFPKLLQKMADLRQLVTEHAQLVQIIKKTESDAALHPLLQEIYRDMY

C=CC(=O)OCCN(C)C
inactive: Potency [1] > 92 µM | Potency [2] > 92 µM | Potency [3] > 92 µM | Potency [4] > 92 µM | Potency [5] | outcome [6] | outcome [7] | outcome [8] | Potency [9] | caspase-3 activation [10] -0.126% | outcome [11] | outcome [12] | Potency [13] | outcome [14] | outcome [15] | Potency [16] | Potency [17] | max response [18] 10.1% | max response [19] 5.35% | Potency [20]

Cc1ccc2c(c1N)C(=O)c1ccccc1C2=O
inactive: Potency [1] > 92 µM | Potency [2] > 92 µM | Potency [3] > 92 µM | Potency [4] > 92 µM | outcome [6] | outcome [7] | outcome [8] | Potency [9] | caspase-3 activation [10] -8.32% | outcome [11] | outcome [12] | Potency [13] | outcome [14] | outcome [15] | Potency [16] | Potency [17] | max response [18] -8.43% and -4.54% | max response [19] -21.8% and -21.2% | Potency [20]

ClP(Cl)(Cl)(Cl)Cl
inactive: Potency [1] > 92 µM | Potency [2] > 92 µM | Potency [3] > 92 µM | Potency [4] > 92 µM | Potency [5] | outcome [6] | outcome [7] | outcome [8] | Potency [9] | caspase-3 activation [10] -1.32% | outcome [11] | outcome [12] | Potency [13] | outcome [14] | outcome [15] | Potency [16] | Potency [17] | max response [18] 0.162% | max response [19] -1.82% | Potency [20]

O=[N+]([O-])c1ccc(Cl)cc1
inactive: Potency [1] > 92 µM | Potency [2] > 92 µM | Potency [3] > 92 µM | Potency [4] > 92 µM | Potency [5] | outcome [6] | outcome [7] | outcome [8] | Potency [9] | caspase-3 activation [10] -0.181% | outcome [11] | outcome [12] | Potency [13] | outcome [14] | outcome [15] | Potency [16] | Potency [17] | max response [18] -4.31% and 0.471% | max response [19] -7.74% and 0.776% | Potency [20]

C=COC(C)=O
inactive: Potency [1] > 92 µM | Potency [2] > 92 µM | Potency [3] > 92 µM | Potency [4] > 92 µM | Potency [5] | outcome [6] | outcome [7] | outcome [8] | Potency [9] | caspase-3 activation [10] 1.36% | outcome [11] | outcome [12] | Potency [13] | outcome [14] | outcome [15] | Potency [16] | Potency [17] | max response [18] -3.52% | max response [19] 7.83% | Potency [20]

Cc1ccc(N=C=O)cc1N=C=O
inactive: Potency [1] > 92 µM | Potency [3] > 92 µM | Potency [4] > 92 µM | Potency [5] | outcome [6] | outcome [7] | outcome [8] | Potency [9] | caspase-3 activation [10] 2% | outcome [11] | outcome [12] | Potency [13] | outcome [14] | outcome [15] | Potency [16] | Potency [17] | max response [18] -6.43% and 0.39% | max response [19] -4.8% and -0.784% | Potency [20]
